Bioassay records (PubChem BioAssay)
DT40 TDP1 CPT = growth inhibition of DT40 Tdp1-/-;hTDP1 cells with camptothecin (screen for TDP1 inhibitors); chicken DT40 Tdp1-/-;hTDP1 cells + 20 nM CPT, ATP luminescence, 48 h; Potency, µM (series often up to 46.2 µM), without a hit: at the highest dose activity change, negative = growth inhibition, most hits filed as inhibitors; 420,000 compounds, 12% hits; AID 686979; also: % is scaled to controls: 0 for no effect and ±100 for the full control effect; nearly all actives have a fitted effect of over 55% in size
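Chicken DT40 Tdp1-/- cells stably complemented with human TDP1 were seeded at 400 cells/well in medium containing 20 nM camptothecin, exposed to pin-transferred compounds, and grown at 37 °C for at least 48 hr. Viability was read as ATP luminescence.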
S2 tox = reduces viability in counter-screen for ATXN expression inhibitors. Potency, µM (top dose mostly 56.7 µM), actives largely listed as cytotoxic. S2 cells (HEK-293 line with an ATXN2-luciferase reporter) viability, CellTiter-Fluor protease fluorescence, 24 h. 400,000 compounds, 0.49% hits; also: nearly all actives have a fitted effect of over 40% in size
HepG2 tox = HepG2 cytotoxicity, counter-screen for TGF-b inhibitors. Potency, µM (titrated, usually from 46.1 µM), for the others: at the top dose activity change, negative = cytotoxicity, actives largely listed as cytotoxic. 410,000 compounds, 0.76% hits. HepG2 CAGA-GFP viability, ATP luminescence, 18 h
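HepG2 CAGA-GFP cells (1000/well, DMEM with 1% FBS) received compound, then TGF-beta at 500 pg/mL final, and were incubated 18 hours at 37 degrees C. Viability was read by CellTiter-Glo luminescence. Media-only wells were set as complete cell-killing and DMSO as no toxicity.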
TGFb SMAD3 inh = TGF-b pathway inhibition; 410,000 compounds, 1.2% hits; HepG2 CAGA-GFP TGF-b/SMAD3 reporter, GFP fluorescence, 18 h; TGF-beta stimulated, 500 pg/mL final; AID 588855; Potency, µM (titrated, usually from 46.1 µM), for the others: at the top dose activity, negative = inhibition, hits mostly inhibitors; also: % is scaled to controls: 0 for no effect and ±100 for the full control effect; nearly all actives have a fitted effect of over 65% in size
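Smad-responsive CAGA-GFP expression was quantified in HEPG2 cells exposed to compounds and 500 pg/mL final TGF-beta for 18 h at 37 degrees C; unstimulated wells defined full inhibition.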
ATXN2 expr inh = inhibitors of ATXN2 expression; HEK-293 ATXN2-luciferase reporter, luminescence, 24 h; Potency, µM (top dose mostly 57 µM), for the others: top-dose activity change, negative = inhibition, hits mostly inhibitors; 360,000 compounds, 0.72% hits; AID 1745845; also: % is scaled to controls: 0 for no effect and ±100 for the full control effect; nearly all actives have a fitted effect of over 55% in size
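qHTS (up to 57 uM final) was run with 24 h compound exposure of reporter cells at 37 °C. Each well was multiplexed: SteadyGlo luminescence measured ATXN2-luciferase expression after a fluorogenic Gly-Phe-AFC viability readout (25 uM final).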
DT40 TDP1 no CPT = qHTS for Inhibitors of human tyrosyl-DNA phosphodiesterase 1 (TDP1): qHTS in cells in absence of CPT | DT40 Tdp1-/- hTDP1 cells, no CPT, ATP luminescence, 48 h | 420,000 compounds, 15% hits | Potency, µM (highest dose often 46.2 µM), without a hit: at the top dose activity change, negative = growth inhibition, hits mostly inhibitors; also: % is scaled to controls: 0 for no effect and ±100 for the full control effect; nearly all actives have a fitted effect of over 55% in size
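Chicken DT40 Tdp1-/- cells complemented with human TDP1, screened without camptothecin (DMSO vehicle only), 400 cells/well. Compounds pin-transferred, cells incubated at 37 °C for at least 48 hr. Growth read as ATP-dependent luminescence (CellTiter-Glo, 30 min at RT).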
* hit, by the source's call; i = inactive; ? = inconclusive; · = not tested or not shown; ! = not active in a repeat; [ ] = dose if it differs, or a comment. Rows were chosen to be rich in hits. Some 17% of all compounds tested hit in one or more screens of this group. Calls follow the shape of the dose curve; as a rule, active = well fitted curve in the direction sought with a large enough effect; inconclusive = small, poorly fitted or top-dose-only effect, or another doubt; inactive = no such curve, though single readings can be large; an effect the other way counts as inactive or inconclusive. Potency is read from the fitted curve at half-maximal effect.

SMILES | DT40 TDP1 CPT | S2 tox | HepG2 tox | TGFb SMAD3 inh | ATXN2 expr inh | DT40 TDP1 no CPT
CCCCN1CCC(O)(c2ccccc2)C(C(=O)c2ccccc2)C1 (configuration not stated) | 2.9µM* | i | -48% | ? | -7% | 2.9µM*
COC(=O)C1=C(c2ccccc2)C[C@@H]2CC[C@H]1N2C(=O)N1CCOCC1 | ? | i | 5% | 6% | 2% | ?
O=C(CN1CC(c2ccccc2)CC1=O)Nc1ccc(F)cc1 (configuration not stated) | 2.9µM* | i | -2% | -13% | 4% | -15%
O=C(Nc1ncccc1O)c1ccc(S(=O)(=O)NCc2ccco2)cc1 | 21µM* | i | -8% | 0% | · | 23µM*
CCCCCCn1c(O)c(C=NC2CCCCC2N)c(=O)[nH]c1=O (configuration not stated) | 16µM* | i | -1% | 0% | -13% | 16µM*
CC(=O)N(C)C1=Nc2ccc(Cl)cc2C(c2ccccc2)=[N+]([O-])C1 | 0% | i | 16% | 13% | -5% | ?
CCN(CC)C(=O)N[C@@H]1C=C2c3cccc4[nH]cc(c34)C[C@@H]2N(C)C1 | 21µM* | i | · | · | 0% | 9.4µM*
O=C(Cn1c(=O)oc2cc(S(=O)(=O)N3CCCC3)ccc21)N1CCCC1 | 6% | i | -5% | -3% | -6% | -3%
C=C(C)[C@H]1O[C@H]2CC[C@@]3(C)[C@@](O)(CC[C@H]4[C@@H]5OC(C)(C)[C@H]6C[C@@H]7C(=C)Cc8c(Cl)cc9[nH]c(c5c9c8[C@@]76O)[C@@]43C)[C@]23O[C@@H]3[C@H]1O | ? | · | · | · | · | 12µM*
Cc1cccc(N2C(=O)NC(=O)/C(=C\C=C\c3ccco3)C2=O)c1 | 2.9µM* | ? | -38% | 8.9µM* | ? | 8.2µM*
O=C1NCN(c2ccccc2)C12CCN(C(c1cccc3ccccc13)c1nnnn1C1CCCCC1)CC2 (configuration not stated) | 23µM* | ? | 1% | ? | 10% | ?
Cc1cc(C)cc(NC(=O)Cn2c(=O)oc3cc(S(=O)(=O)N4CC(C)CC(C)C4)ccc32)c1 (configuration not stated) | ? | ? | -3% | ? | -23% | ?
C=CCn1c(O)c(C(C)=NC(C)c2ccccc2)c(=O)[nH]c1=O (configuration not stated) | ? | i | 9% | 34% | · | 16µM*
CC(C)CN1CCCC2(CCN(C(=O)c3ccncc3)CC2)C1 | 2% | · | · | · | · | 1%
Cc1nnc(NC(=O)c2cccn(Cc3ccccc3F)c2=O)s1 | 3% | i | -3% | -1% | 9% | -1%
CC(C)CC(=O)N(Cc1ccccc1)S(=O)(=O)c1ccc2c(c1)oc(=O)n2C | -29% | i | -29% | ? | 4% | ?
Cn1c(=O)c2c(-c3ccccc3)n3c(c2n(C)c1=O)C(c1cc(Cl)ccc1O)Nc1ccccc1-3 (configuration not stated) | 9.2µM* | i | -24% | -46% | 7% | 15µM*
ClCCN(CCCl)/C(=C\c1ccccc1)c1ccnc2ccccc12 | 5.6µM* | · | -42% | ? | · | 3.5µM*
CC(C)CNC(=O)c1c(N)n(Cc2ccc3c(c2)OCO3)c2nc3ccccc3nc12 | ? | i | -94% | 16µM* | ? | ?
CCCSc1nc(O)c(CC)c(=O)n1C(C)CC (configuration not stated) | -16% | i | -1% | -3% | -12% | -15%
O=C(/C=C/c1ccc2c(c1)OCO2)c1c(O)n(CCC2=CCCCC2)c(=O)[nH]c1=O | ? | i | 5% | -12% | -30% | 5.8µM*
CNC(=O)O/N=C(/C)SC | -5% | · | · | · | · | -3%
C=C1C[C@@H]2[C@H](CC[C@]3(C)C(=O)CC[C@@H]23)[C@@]2(C)C=CC(=O)C=C12 | 16µM* | ? | · | · | -29% | 8.4µM*
C=C(CC1CC(O)[C@]2(C)OC3CC4OC5C[C@]6(C)O[C@]7(C)CCC8OC9C[C@]%10(C)OC%11C(C)=CC(=O)OC%11CC%10OC9C[C@@H](C)C8OC7CC6O[C@]5(C)C/C=C\C4OC3CC2O1)C(=O)O (some centres not stated) | ? | i | 1% | 7% | -4% | ?
Cc1ccc2c(c1)C1CN(C)CCC1N2C(=O)Nc1cccc(C(F)(F)F)c1 (configuration not stated) | 21µM* | i | -86% | 0% | -13% | ?
SMILES | DT40 TDP1 CPT | S2 tox | HepG2 tox | TGFb SMAD3 inh | ATXN2 expr inh | DT40 TDP1 no CPT
COc1ccc(NC(=O)c2ccco2)cc1NC(=O)COc1cc(C)cc(C)c1 | 8.2µM* | ? | -29% | -4% | -19% | 5.8µM*
CCN1C[C@@]2(COC)C3[C@@H](OC)[C@H]4[C@@H]1[C@@]3(C1C[C@@]3(O)[C@H](OC(=O)c5ccccc5)C1[C@]4(OC(C)=O)[C@@H](O)[C@H]3OC)[C@@H](OC)C[C@H]2O (some centres not stated) | 0% | i | -2% | 26% | -3% | 7%
CCOc1ccc(Nc2c(S(=O)(=O)c3ccc(C)cc3)cnc3ccccc23)cc1 | 16µM* | ? | -28% | ? | ? | ?
Cc1cc(NC(=O)CCl)no1 | 13µM* | ? | -37% | ? | 5%[11.3 µM] | 18µM*
Nc1ccc(N)cc1 | -22% | ? | · | · | ? | -17%
CCOC(=O)[C@]12Cc3cc(N(C)C)ccc3[C@H]1N(Cc1ccccc1)C(=O)c1ccccc12 | 13µM* | ? | -4% | ? | ? | 6.5µM*
O=c1c2ccccc2nc(/C=C/c2ccccc2F)n1-c1cccc(O)c1 | ? | · | -10% | -10% | · | ?
Cc1ccccc1N1CCN(C2CCCN(C(=O)COc3ccccc3)C2)CC1 (configuration not stated) | 26µM* | i | -5% | ? | -5% | 21µM*
Cn1cc(/C=C2\C(=O)NC(=O)N(c3ccccc3)C2=O)c2ccccc21 | -28% | i | 1% | 2% | -19% | -11%
C1CC2NCCC3NCCC(N1)N32 (configuration not stated) | -13% | i | -1% | 12% | · | -16%
CC1=NN=C(c2ccc(N)cc2)c2cc3c(cc2C1)OCO3 | 30µM* | i | 4% | -9% | ? | 27µM*
